± gives the standard deviation.
Key:
Conditions in all cases: modulator concentration 10 µM
[1] = test system: RAW-Dual (murine macrophage reporter line); assay: NF-kB reporter (SEAP) activity fold change vs agonist alone; higher = enhanced NF-kB activity
Procedure, shortened: (§1)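 RAW-Dual murine macrophage reporter cells were seeded at 50 000 per well in 384-well plates and pre-incubated 1 hour at 37 °C with compound pin-transferred to 10 μM final. After 1 hour, a PRR agonist was added and cells incubated overnight. Supernatant NF-κB (SEAP, QUANTI-Blue, 620 nm absorbance) and IRF (Lucia luciferase, QUANTI-Luc, luminescence) signals were divided by the mean agonist-only control on the same plate to give fold change. Two replicate plates were averaged, with errors by propagation.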

[2] = test system: RAW-Dual (murine macrophage reporter line); assay: IRF reporter (Lucia luciferase) activity fold change vs agonist alone; higher = enhanced IRF activity
Procedure, shortened: as §1

[3] = test system: RAW-Dual (murine macrophage reporter line); assay: viability score (confluency relative to resting cells, overnight) (fraction); higher = more viable, active = viable (0.7 or more)
Procedure, shortened: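 Compound was added at a final 10 μM to RAW-Dual macrophages in 384-well plates and left overnight. Confluency was imaged with IncuCyte, and two masks were generated in IncuCyte software over all imaged wells. Each viability score is confluency relative to resting cells, and a compound met the cutoff only when both masks were above 70% of resting cells.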

[4] = agonist: CpG ODN 1826 0.5 ug/mL

SMILES	NF-kB reporter [1, 4]	NF-kB reporter ([1]; agonist: LPS 0.1 ug/mL)	NF-kB reporter ([1]; agonist: MPLA […])	IRF reporter ([2]; agonist: 3'3'-cGAMP 10 ug/mL)	IRF reporter ([2]; agonist: LPS 0.1 ug/mL)	IRF reporter ([2]; agonist: MPLA […])	viability score [3]
O=C1NC(=S)NC(=O)C1=Cc1ccc(OCc2ccc(F)cc2)c(Cl)c1	0.918 ± 0.092	0.943 ± 0.064	0.802 ± 0.05	0.765 ± 0.02	1.13 ± 0.095	0.824 ± 0.14	1.01 (active)
COc1cc2c(cc1OC)C1C(=O)c3ccc4c(c3OC1CO2)CC(C(C)C)O4 (centres undefined)	1.11 ± 0.19	1.48 ± 0.12	2.31 ± 0.18	0.857 ± 0.06	1.89 ± 0.32	2.1 ± 0.4	0.976 (active)
CC12CC1(C)C(=O)N(c1cc(Cl)cc(Cl)c1)C2=O (centres undefined)	1.06 ± 0.092	1.1 ± 0.097	0.96 ± 0.045	0.942 ± 0.085	1.11 ± 0.081	1.18 ± 0.17	1 (active)
COCCN1C(=O)CN(C2CCN(CC(=O)N3CC(C)OC(C)C3)CC2)C1=O (centres undefined)	0.903 ± 0.056	0.889 ± 0.11	0.997 ± 0.073	0.95 ± 0.13	0.979 ± 0.13	1.03 ± 0.29	0.977 (active)
CC(=O)C1CCC2C3CCC4CC(O)CCC4(C)C3CCC12C (centres undefined)	1.17 ± 0.28	1.16 ± 0.097	1.02 ± 0.079	0.858 ± 0.034	1.2 ± 0.19	1.38 ± 0.13	0.985 (active)
Cc1ccc(-c2nn(-c3ccccc3)cc2C=C2C(=O)NC(=S)NC2=O)o1	1.03 ± 0.3	1.01 ± 0.11	0.898 ± 0.071	0.968 ± 0.057	1.27 ± 0.2	1.25 ± 0.13	1 (active)
COc1cc2c(cc1O)CC1c3c(cc(O)c(OC)c3-2)CCN1C (centres undefined)	0.916 ± 0.23	0.96 ± 0.078	0.924 ± 0.092	0.881 ± 0.03	1.17 ± 0.16	1.12 ± 0.11	0.999 (active)
O=C(NCCN1CCN(c2ccccc2)CC1)c1ccc(F)cc1	1 ± 0.081	1.04 ± 0.051	1.03 ± 0.026	1.1 ± 0.18	0.94 ± 0.045	0.83 ± 0.084	1 (active)
O=c1cc(CCl)occ1O	1.18 ± 0.09	0.9 ± 0.09	1.13 ± 0.04	0.948 ± 0.13	0.876 ± 0.11	0.806 ± 0.26	0.999 (active)
Clc1cccc(CNCCc2c[nH]c3ccccc23)c1	0.317 ± 0.028	0.978 ± 0.11	0.992 ± 0.099	1.13 ± 0.028	2.3 ± 0.24	1.7 ± 0.26	0.258 (inactive)
COc1cc2c(c(OC)c1OC)-c1ccc(OC)c(=O)cc1C(NC(C)=O)CC2 (centres undefined)	2.37 ± 0.14	1.47 ± 0.092	2.59 ± 0.15	0.0948 ± 0.0032	1.87 ± 0.21	2.02 ± 0.27	0.673 (inactive)
CC(C)NC(C)C(O)c1ccc2c(c1)CCCC2.Cl (centres undefined)	0.838 ± 0.066	1 ± 0.086	1.1 ± 0.038	0.818 ± 0.091	1 ± 0.099	0.891 ± 0.23	0.994 (active)
CN1C(=O)COc2c(C(=O)NC3CN4CCC3CC4)cc(Cl)cc21.Cl (centres undefined)	0.661 ± 0.054	0.831 ± 0.09	1.08 ± 0.089	0.997 ± 0.046	1.42 ± 0.26	1.71 ± 0.51	0.94 (active)
CCC1(c2ccc(N)cc2)CCC(=O)NC1=O (centres undefined)	1.22 ± 0.091	1.04 ± 0.052	1.06 ± 0.089	1.12 ± 0.26	0.913 ± 0.077	0.939 ± 0.083	0.996 (active)
NNC(=O)c1ccccc1	1.06 ± 0.088	1.05 ± 0.082	1.02 ± 0.022	0.929 ± 0.086	0.914 ± 0.15	0.931 ± 0.12	1 (active)
O=c1[nH]c2ccccc2n1CCCN1CCC(n2c(=O)[nH]c3cc(Cl)ccc32)CC1	0.114 ± 0.018	1.14 ± 0.082	0.973 ± 0.074	0.865 ± 0.026	1.31 ± 0.14	1.12 ± 0.092	0.981 (active)
COc1ccc(-n2c(C)nc3ccc(NC(=O)CC4CCCC4)cc3c2=O)cc1	1.14 ± 0.14	1.06 ± 0.13	0.932 ± 0.075	0.946 ± 0.048	0.925 ± 0.073	0.875 ± 0.15	1.01 (active)
COc1ccccc1CC(=O)N1CCN(Cc2cnnn2-c2ccccc2F)CC1	0.894 ± 0.048	0.985 ± 0.084	1.15 ± 0.065	1.16 ± 0.093	1.14 ± 0.19	1.11 ± 0.46	1.01 (active)
Cc1noc(C)c1CC(=O)N1CCCSCC1CN1CCCC1 (centres undefined)	0.943 ± 0.093	1.03 ± 0.083	0.906 ± 0.04	1.1 ± 0.065	1.09 ± 0.11	0.972 ± 0.14	1 (active)
Cc1cc(C(=O)N2C3CCC2c2cncnc2C3)n(C)n1 (centres undefined)	0.979 ± 0.074	1.01 ± 0.085	0.917 ± 0.046	0.983 ± 0.085	1.19 ± 0.096	1.11 ± 0.22	1 (active)
O=C1NC(=O)C(=CNc2ccccc2C(F)(F)F)C(=O)N1	1.13 ± 0.11	0.946 ± 0.11	1.04 ± 0.1	1.02 ± 0.034	1.21 ± 0.24	1.2 ± 0.2	1.02 (active)
Br.NCCc1cc(O)c(O)cc1O	1.04 ± 0.28	0.911 ± 0.073	1.14 ± 0.08	0.609 ± 0.036	1.32 ± 0.24	1.19 ± 0.19	0.53 (inactive)
COc1cc(CNCCc2ccc(OC)c(OC)c2)cc(OC)c1	0.973 ± 0.078	0.959 ± 0.14	0.989 ± 0.093	1.02 ± 0.032	1.22 ± 0.13	1.45 ± 0.18	1.02 (active)
CC(C)(C)NCC(O)c1cc(Cl)c(N)c(Cl)c1 (centres undefined) [Prestw-345]	1.89 ± 0.13	0.945 ± 0.072	1.29 ± 0.044	1.03 ± 0.04	0.886 ± 0.06	0.933 ± 0.09	0.988 (active)
O=C(O)c1nn(Cc2ccc(Cl)cc2Cl)c2ccccc12	0.833 ± 0.12	0.959 ± 0.14	0.943 ± 0.055	0.926 ± 0.033	1.04 ± 0.25	1.06 ± 0.18	1 (active)
NC(=O)CN1CC(O)CC1=O (centres undefined)	1.04 ± 0.079	1.04 ± 0.051	1 ± 0.03	0.961 ± 0.081	1.02 ± 0.082	0.954 ± 0.097	0.996 (active)
CC12CCC3C(CC=C4CC(O)CCC43C)C1CC(=Cc1cccc(F)c1)C2=O (centres undefined)	0.722 ± 0.046	1 ± 0.061	1.05 ± 0.083	0.907 ± 0.03	1.61 ± 0.13	1.31 ± 0.12	0.933 (active)

From the supplement of paper PMC10646978
